The record followed here is ChEMBL document CHEMBL3988442, “University of Dundee, Small-Polar-MMV Screening Library” (2021).

Experiment [1] has as its target T1, Aspartate--tRNA(Asp/Asn) ligase (Mycobacterium tuberculosis (strain ATCC 25618 / H37Rv)) (UniProt P9WFW3). Further: in the data most compounds retested in dose-response had high values.
T1 sequence (whole entry): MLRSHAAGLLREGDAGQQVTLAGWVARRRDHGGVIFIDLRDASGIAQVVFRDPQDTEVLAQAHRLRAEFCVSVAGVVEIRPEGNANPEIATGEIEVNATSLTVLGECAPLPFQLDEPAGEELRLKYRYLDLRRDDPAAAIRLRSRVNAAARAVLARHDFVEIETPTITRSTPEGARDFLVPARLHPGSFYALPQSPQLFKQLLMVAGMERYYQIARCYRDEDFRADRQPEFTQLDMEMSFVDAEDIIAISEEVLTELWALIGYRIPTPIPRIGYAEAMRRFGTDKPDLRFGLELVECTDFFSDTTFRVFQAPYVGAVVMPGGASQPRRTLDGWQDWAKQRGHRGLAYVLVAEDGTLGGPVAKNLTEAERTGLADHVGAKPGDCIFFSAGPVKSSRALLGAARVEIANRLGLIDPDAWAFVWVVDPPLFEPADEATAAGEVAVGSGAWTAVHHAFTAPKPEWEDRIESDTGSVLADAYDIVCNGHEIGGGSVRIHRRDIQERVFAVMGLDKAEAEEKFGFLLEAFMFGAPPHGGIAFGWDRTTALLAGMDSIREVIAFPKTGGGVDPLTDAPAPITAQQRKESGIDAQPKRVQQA
In words: Assay for Asp RNA synthetase-1 from Mycobacterium tuberculosis. The settings on record: 30 µM. Details: scale not given: direction of the effect not stated beside the values. Type of experiment: functional.

Experiment [2] addresses Shiga toxin 2 (Escherichia coli O157:H7) (UniProt P09385+P09386). In words: E. coli 0.157:H7 Shiga Toxin SOP - stx2 screening assay. Type of experiment: functional. The arrangement: scale not given: direction of the effect not stated beside the values. The following applies: 30 µM.

Regarding `CNc1nc(CNC(=O)Nc2cccc(F)c2)cs1`, the figures for the Percent Effect in experiment [1] and in experiment [2] were -1.08% and -9.25%, respectively.
For `O=S(=O)(NCCN1CCCCC1Cn1cncn1)c1ccccc1` (centres undefined), in that order: 1.46% and 5.96%.
`O=C(NCc1cncc2c1CCN(Cc1cccs1)C2)C1CC1`: the Percent Effect in experiment [1] is 7.52%; in experiment [2] it was -27.9%.
For `Cc1nc2ccccc2c(=O)n1CCC(=O)N1CCSCC1`, in that order: 1.9% and 7.96%.
For `CC(C)Oc1ccccc1C1CC(=O)Nc2c1cnn2C` (centres undefined), the Percent Effect in experiment [1] was 2.79%; in experiment [2], -6.39%.
For `O=C1CC(c2ccncc2)C2(CCN(C(=O)c3ccc[nH]3)CC2)N1` (centres undefined), in that order: -0.81% and -8.09%.
For `CS(=O)(=O)N1C[C@@H]2CC[C@H](C1)N(Cc1cscn1)C2=O`, in that order: 0.593% and -13.6%.
For `Cc1ccccc1CCNC(=O)C1CC(=O)N(CC(F)(F)F)C1` (centres undefined), in that order: 4.08% and 9.05%.
As for `CCCNCc1cc2c(C)cc(C)cc2n2c(=O)n(C)nc12`, the values for the Percent Effect in experiment [1] and in experiment [2] were -5.73% and -11.4%, respectively.
As to `COc1c(CNCc2cccc(CS(C)(=O)=O)c2)c(C)nn1C`, the Percent Effect in experiment [1] came to 1.7%; in experiment [2], 20.4%.
In the case of `CCS(=O)(=O)N(C)C(=O)c1cc(C)n(-c2cccc(OC)c2)c1C`, the Percent Effect in experiment [1] is -6.83%; in experiment [2], -4.96%.
For `CC(C)NC(=O)c1nnn(-c2cccc(C(F)(F)F)c2)c1C1CC1`, in that order: -2.65% and 8.87%.
For `Cc1cc(NC(=O)NCC2CCOC2)no1` (centres undefined), in that order: -7.54% and -24.3%.
For `CC(C)(C)c1ncc2c(n1)CN(C(=O)c1ccc(-c3nc[nH]n3)cc1)C2`, in that order: -2.37% and -62.9%.
As for `O=C(CC1CCCC1)N1CCCC1c1nc(O)cc(-c2ccccn2)n1` (centres undefined), the Percent Effect is -2.84% in experiment [1] and -10.1% in experiment [2].
Consider `O=C(NCCO)Nc1cccc(Cl)c1SC(F)F`, for which the Percent Effect in experiment [1] is 0.334%; in experiment [2], -19.7%.
For `Cc1cc2n(n1)CC(CNCc1ccc(-n3cccn3)nc1)CN2` (centres undefined), in that order: -2.59% and 3.5%.
